Experiment [1] can be described thus: NCI Yeast Anticancer Drug Screen. Data for the rad50 strain (AID 155).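 Also: 0% = growth of vehicle-only cultures of the same strain.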 As to conditions: S. cerevisiae rad50 strain growth inhibition, active compounds read high. In outline: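 Genetically altered yeast (DNA repair pathway); compound treatment; growth inhibition vs vehicle ctrl.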
Experiment [2] can be described thus: NCI Yeast Anticancer Drug Screen. Data for the mec2-1 strain (AID 157). Conditions: S. cerevisiae mec2-1 strain, active compounds read high. In outline: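 Readout is yeast growth inhibition, normalised to vehicle-treated controls, in the mec2-1 strain exposed to compound.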
A short description of experiment [3]: NCI Yeast Anticancer Drug Screen. Data for the sgs1 mgt1 strain (AID 161).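 Also: 0% = growth of cultures given vehicle only.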 Conditions: S. cerevisiae sgs1 mgt1 strain, active compounds read high. In a few lines:
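Percent growth inhibition was derived by comparing compound-exposed mutant yeast with vehicle-exposed cultures. The strain carries alterations in DNA damage repair.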

Experiment [4] can be described thus: NCI Yeast Anticancer Drug Screen. Data for the cln2 rad14 strain (AID 165).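 Also: 0% = growth equal to vehicle treated cultures.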 Conditions: S. cerevisiae cln2 rad14 strain, active compounds read high. In outline:
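Relative to vehicle controls, growth inhibition of compound-treated cln2 rad14 yeast was recorded.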

Experiment [5] is described as follows: NCI Yeast Anticancer Drug Screen. Data for the bub3 strain (AID 167). Conditions: S. cerevisiae bub3 mutant strain, active compounds read high. In a few lines: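 Yeast carrying a defined mutation is treated with each compound, and growth is compared with that of vehicle-exposed cells to give inhibition.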
Experiment [6] is described as follows: NCI Yeast Anticancer Drug Screen. Data for the mlh1 rad18 strain (AID 175). Conditions: S. cerevisiae mlh1 rad18 strain growth inhibition, active compounds read high. In outline: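 Test agents were incubated with a yeast strain of defined genotype (DNA damage repair defect). Inhibition of growth was derived by comparison with vehicle-exposed cultures.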
Where [7] appears, read: at 5.0 µM (retest, dose inferred, filed as 0.5).
Setting [8] is: at 50.0 µM (retest, dose inferred, filed as 5.0).

Compounds without any hit were thinned out: in the full panel of roughly 79,000, 15% have a hit. Values without a mark were called inactive. The source made the active and inactive calls. Rule as the data show it: active = growth inhibition above about 70%; inactive = the rest.

As for `N#CC(Cl)(Cl)CCl`, the growth inhibition in experiment [1] (setting [7]) is 6%; in experiment [1] (setting [8]), 41%; in experiment [1] (at 50.0 µM), -16.8%; in experiment [2] (setting [7]), -4%; in experiment [2] (setting [8]), 15%; in experiment [2] (at 50.0 µM), 13.2%. Besides, the growth inhibition in experiment [3] (setting [7]) is 4%; in experiment [3] (setting [8]) it was 42%; in experiment [3] (at 50.0 µM) it was -9%; in experiment [4] (setting [7]), -5%; in experiment [4] (setting [8]), 33%; in experiment [4] (at 50.0 µM) it was 47%. The growth inhibition in experiment [5] (setting [7]) was 6%; in experiment [5] (setting [8]), 99% (active); in experiment [5] (at 50.0 µM), 0.15%; in experiment [6] (setting [7]), 2%; in experiment [6] (setting [8]) it was 38%; in experiment [6] (at 50.0 µM) it was 2.5%.

Regarding `O=[N+]([O-])c1cc([N+](=O)[O-])c(Cl)s1`, the growth inhibition in experiment [1] (setting [7]) was 98% (active); in experiment [1] (setting [8]) it was 99% (active); in experiment [1] (at 50.0 µM) it was 99.5% (active); in experiment [2] (setting [7]), 99% (active); in experiment [2] (setting [8]), 83% (active); in experiment [2] (at 50.0 µM) it was 99.7% (active). Besides, the growth inhibition is 99% (active) in experiment [3] (setting [7]); 100% (active) in experiment [3] (setting [8]); 99.4% (active) in experiment [3] (at 50.0 µM); 99% (active) in experiment [4] (setting [7]); 98% (active) in experiment [4] (setting [8]); 99.3% (active) in experiment [4] (at 50.0 µM). The growth inhibition was 99% (active) in experiment [5] (setting [7]); 99% (active) in experiment [5] (setting [8]); 99.5% (active) in experiment [5] (at 50.0 µM); 99% (active) in experiment [6] (setting [7]); 99% (active) in experiment [6] (setting [8]); 99.6% (active) in experiment [6] (at 50.0 µM).

For the compound `O=[N+]([O-])c1ccc(CS(=O)(=O)C(Cl)(Cl)Cl)o1`, the growth inhibition in experiment [1] (setting [7]) was 39%; in experiment [1] (setting [8]) it was 99% (active); in experiment [1] (at 50.0 µM), 95.5% (active); in experiment [2] (setting [7]), 25%; in experiment [2] (setting [8]), 100% (active); in experiment [2] (at 50.0 µM) it was 98.5% (active). The growth inhibition in experiment [3] (setting [7]) was 16%; in experiment [3] (setting [8]) it was 99% (active); in experiment [3] (at 50.0 µM), 97.5% (active); in experiment [4] (setting [7]) it was 3%; in experiment [4] (setting [8]), 99% (active); in experiment [4] (at 50.0 µM), 94% (active). For the same compound, the growth inhibition in experiment [5] (setting [7]) was 8%; in experiment [5] (setting [8]), 98% (active); in experiment [5] (at 50.0 µM) it was 90.3% (active); in experiment [6] (setting [7]) it was 18%; in experiment [6] (setting [8]), 99% (active); in experiment [6] (at 50.0 µM) it was 98.8% (active).

Turning to `O=C([CH-]C(=O)c1ccccc1)c1ccccc1.O=C([CH-]C(=O)c1ccccc1)c1ccccc1.[Nd+3].[OH-].[OH3+]`, the growth inhibition in experiment [1] (setting [7]) was 34%; in experiment [1] (setting [8]) it was 34%; in experiment [1] (at 50.0 µM) it was 92.2% (active); in experiment [2] (setting [7]), 11%; in experiment [2] (setting [8]), 11%; in experiment [2] (at 50.0 µM) it was 93.7% (active). In addition, the growth inhibition is 38% in experiment [3] (setting [7]); 38% in experiment [3] (setting [8]); 94.2% (active) in experiment [3] (at 50.0 µM); 36% in experiment [5] (setting [7]); 36% in experiment [5] (setting [8]); 92.2% (active) in experiment [5] (at 50.0 µM). In addition, the results for the growth inhibition in experiment [6] (setting [7]), in experiment [6] (setting [8]) and in experiment [6] (at 50.0 µM) were 30%, 30% and 89.8% (active), respectively.

Consider `CCC[CH2][Sn]1([CH2]CCC)[O]CCN2CCN(CC[O]1)CC2`, for which the growth inhibition in experiment [1] (setting [7]) is -4%; in experiment [1] (setting [8]) it was 12%; in experiment [1] (at 50.0 µM) it was 74.1% (active); in experiment [2] (setting [7]), -4%; in experiment [2] (setting [8]), 13%; in experiment [2] (at 50.0 µM), 94% (active). Moreover, the growth inhibition was -3% in experiment [3] (setting [7]); 9% in experiment [3] (setting [8]); 83.2% (active) in experiment [3] (at 50.0 µM); -2% in experiment [5] (setting [7]); 10% in experiment [5] (setting [8]); 53.1% in experiment [5] (at 50.0 µM). Moreover, the growth inhibition in experiment [6] (setting [7]) was -6%; in experiment [6] (setting [8]) it was 15%; in experiment [6] (at 50.0 µM), 85.7% (active).

As for `Oc1c(Cl)cc(Cl)c2ccccc12.[Cu+2]`, the growth inhibition in experiment [1] (setting [7]) is -5%; in experiment [1] (setting [8]), 91% (active); in experiment [1] (at 50.0 µM) it was 99.3% (active); in experiment [2] (setting [7]) it was -34%; in experiment [2] (setting [8]), 77% (active); in experiment [2] (at 50.0 µM) it was 99.1% (active). Moreover, the growth inhibition is -5% in experiment [3] (setting [7]); 91% (active) in experiment [3] (setting [8]); 99.2% (active) in experiment [3] (at 50.0 µM); -2% in experiment [5] (setting [7]); 93% (active) in experiment [5] (setting [8]); 99.5% (active) in experiment [5] (at 50.0 µM). In addition, the growth inhibition was 0% in experiment [6] (setting [7]), 93% (active) in experiment [6] (setting [8]) and 99.2% (active) in experiment [6] (at 50.0 µM).

As to `CC(=O)[O][Hg][c]1c(C)c(C)cc(C)c1C`, the growth inhibition in experiment [1] (setting [7]) is 99% (active); in experiment [1] (setting [8]), 96% (active); in experiment [1] (at 50.0 µM), 90.1% (active); in experiment [3] (setting [7]), 99% (active); in experiment [3] (setting [8]) it was 98% (active); in experiment [3] (at 50.0 µM), 87.7% (active). For the same compound, the growth inhibition was 99% (active) in experiment [4] (setting [7]); 98% (active) in experiment [4] (setting [8]); 85.7% (active) in experiment [4] (at 50.0 µM); 99% (active) in experiment [5] (setting [7]); 97% (active) in experiment [5] (setting [8]); 84.2% (active) in experiment [5] (at 50.0 µM). Further, the growth inhibition in experiment [6] (setting [7]) was 99% (active); in experiment [6] (setting [8]) it was 96% (active); in experiment [6] (at 50.0 µM) it was 76.2% (active).

In the case of `CCC[CH2][Sn-]([CH2]CCC)([CH2]CCC)[O]c1cc(Cl)c(Cl)cc1Cl`, the growth inhibition in experiment [1] (setting [7]) is 99% (active); in experiment [1] (setting [8]), 96% (active); in experiment [1] (at 50.0 µM) it was 90% (active); in experiment [2] (setting [7]), 100% (active); in experiment [2] (setting [8]) it was 100% (active); in experiment [2] (at 50.0 µM) it was 93.2% (active). Further, the growth inhibition in experiment [3] (setting [7]) is 100% (active); in experiment [3] (setting [8]), 100% (active); in experiment [3] (at 50.0 µM), 93.2% (active); in experiment [5] (setting [7]), 100% (active); in experiment [5] (setting [8]), 100% (active); in experiment [5] (at 50.0 µM), 91.8% (active). Moreover, the growth inhibition in experiment [6] (setting [7]) was 99% (active); in experiment [6] (setting [8]) it was 94% (active); in experiment [6] (at 50.0 µM) it was 90.2% (active).

For `CC(=O)[O-].O=C([CH-]C(=O)c1ccccc1)c1ccccc1.O=C([CH-]C(=O)c1ccccc1)c1ccccc1.[Y+3]`, the growth inhibition in experiment [1] (setting [7]) is 35%; in experiment [1] (setting [8]) it was 35%; in experiment [1] (at 50.0 µM) it was 91.4% (active); in experiment [2] (setting [7]), 19%; in experiment [2] (setting [8]) it was 19%; in experiment [2] (at 50.0 µM) it was 93.7% (active). For the same compound, the growth inhibition in experiment [3] (setting [7]) is 42%; in experiment [3] (setting [8]) it was 42%; in experiment [3] (at 50.0 µM), 93.6% (active); in experiment [5] (setting [7]) it was 21%; in experiment [5] (setting [8]), 21%; in experiment [5] (at 50.0 µM) it was 92% (active). Also, the growth inhibition in experiment [6] (setting [7]) is 13%; in experiment [6] (setting [8]), 13%; in experiment [6] (at 50.0 µM), 90.5% (active).

`CC12CCC3C(CCC4Cc5nc6nnnn6cc5CC43C)C1CCC2O` (centres undefined): the growth inhibition in experiment [1] (setting [7]) was 4%; in experiment [1] (setting [8]) it was 79% (active); in experiment [1] (at 50.0 µM) it was 55%; in experiment [2] (setting [7]), 20%; in experiment [2] (setting [8]), 71% (active); in experiment [2] (at 50.0 µM), 40.9%. For the same compound, the growth inhibition in experiment [4] (setting [7]) is 4%; in experiment [4] (setting [8]), 44%; in experiment [4] (at 50.0 µM), 29.6%; in experiment [5] (setting [7]), 2%; in experiment [5] (setting [8]) it was 38%; in experiment [5] (at 50.0 µM), 53.8%. Besides, the growth inhibition was 11% in experiment [6] (setting [7]), 82% (active) in experiment [6] (setting [8]) and 47% in experiment [6] (at 50.0 µM).

(Values after PubChem BioAssay (NCI).)
